Structures are written as SMILES. Results with a measured potency or affinity are listed apart. The source made the active and inactive calls.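 The calls were made as follows: active = absorbance falls by 30% or more versus neutral controls, with a potency fitted within twice the top valid dose; inconclusive = no clear call, values can overlap the other calls; inactive = change opposite to expected direction, plus the rest.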

In the assay the target is Protein disulfide-isomerase (Homo sapiens) (UniProt P07237). The assay is described as follows: inhibition of PDI-driven insulin aggregation – biochemical, turbidity, absorbance, cherry-picked samples, dose response (AID 602350). The conditions noted are these: recombinant PDI insulin aggregation, absorbance 650 nm, 90 min; series mostly up to 19.5 µM.
Protein disulfide-isomerase (Homo sapiens), sequence (P07237 whole entry, looked up): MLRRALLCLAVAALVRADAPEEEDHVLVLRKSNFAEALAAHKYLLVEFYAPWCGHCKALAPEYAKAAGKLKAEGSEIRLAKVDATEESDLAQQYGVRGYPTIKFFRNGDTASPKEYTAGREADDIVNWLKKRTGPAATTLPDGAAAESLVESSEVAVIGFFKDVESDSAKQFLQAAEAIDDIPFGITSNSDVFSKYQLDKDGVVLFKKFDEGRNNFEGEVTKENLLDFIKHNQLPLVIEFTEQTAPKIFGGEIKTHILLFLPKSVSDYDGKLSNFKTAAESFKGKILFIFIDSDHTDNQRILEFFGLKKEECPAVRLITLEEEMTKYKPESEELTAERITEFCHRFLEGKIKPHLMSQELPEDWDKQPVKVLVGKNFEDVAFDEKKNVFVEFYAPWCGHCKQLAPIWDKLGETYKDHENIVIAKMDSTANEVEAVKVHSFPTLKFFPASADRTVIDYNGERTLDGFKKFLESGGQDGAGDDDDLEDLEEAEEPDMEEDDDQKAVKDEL
`N#Cc1ccccc1CSc1nnc(Cc2ccccc2)o1`: the result was inactive.
Take `O=C(c1ccc(NS(=O)(=O)c2ccccc2)cc1)N1CCOCC1`: the outcome was inactive.
Take `CN(C)S(=O)(=O)c1ccc(C(=O)Nc2ccc3nc(N4CCOCC4)sc3c2)cc1`: the result was inactive.
Consider `Cn1cc(Cl)c(C(=O)OCC(=O)Nc2ccccc2)n1`, for which the result was inactive.
As for `c1ccc(Cn2nnc3c(Nc4ccc5c(c4)OCO5)nc(C4CC4)nc32)cc1`, the outcome was inactive.
Consider `COc1ccc(Oc2ccc(/C=C/C(=O)c3ccc(O)cc3)cc2[N+](=O)[O-])cc1`, for which the result was inactive.
Regarding `Cc1ccc(C)c(NS(=O)(=O)c2c(C)nn(C)c2C)c1`, the result was inactive.
As for `CN(C)c1ccc(C2(O)C(=O)c3ccccc3C2=O)cc1`, the entry is “inactive”; as for `O=C(Nc1oc2ccccc2c(=O)c1-c1ccc(Cl)cc1)c1ccco1`, “inactive”; as for `COc1ccc(/C=C/C(=O)c2cc(F)ccc2OC(=O)c2ccccc2OC)cc1OC`, “inactive”.
For `CCOC(=O)C1(CCOc2ccccc2)CCN(Cc2ccc(O)cc2)CC1`, the outcome was inactive.
With `CCOC(=O)c1c(CN2CCN(CCO)CC2)n(C)c2cc(Br)c(OC)cc12`, the outcome was inactive.
As for `C[C@H](CO)N1C[C@H](C)[C@@H](CN(C)S(=O)(=O)c2ccc(F)cc2)Oc2ccc(NC(=O)Cc3ccccc3)cc2C1=O`, the outcome was inactive.
Turning to `CC(O)(c1cccnc1)c1nc(-c2cc(F)cc(F)c2)cs1` (centres undefined), the result was inactive.
Turning to `COc1ccccc1NS(=O)(=O)c1ccc(C)c(C(=O)NCC2(N(C)C)CCCCC2)c1`, the outcome was inactive.
For `O=C1C[C@H](c2ccc(O)cc2)Oc2cc(O[C@@H]3O[C@H](CO)[C@@H](O)[C@H](O)[C@H]3O)cc(O[C@@H]3O[C@H](CO)[C@@H](O)[C@H](O)[C@H]3O)c21`, the outcome was inactive.
Consider `O=C1/C(=C\c2ccc(O)cc2)CCC1CNc1ccc(Cl)cc1` (centres undefined), for which the result was inactive.
As to `CCCNC(=O)c1cccc(COc2ccccc2OC)c1`, the result was inactive.
As to `CCc1nc2ccc(C(=O)N(CC)CC(=O)Nc3c(F)cccc3F)cc2nc1CC`, the outcome was inactive.
The entry for `CN(C)C(=O)CSc1nnc([C@H](Cc2ccccc2)NC(=O)OC(C)(C)C)o1` is “inactive”.
For the molecule `COc1cccc(NC(=O)CN(C)C(=O)/C=C/c2cc(OC)ccc2OC)c1`, the outcome was inactive.
As for `CCS(=O)(=O)c1ccc2oc(SCC(=O)NC(C)C3CC4CCC3C4)nc2c1` (centres undefined), the entry is “inactive”; as for `O=C1CC(C(=O)N2CCc3ccccc32)CN1c1ccc(F)cc1` (centres undefined), “inactive”.
Turning to `CN(C)c1ccc(/C=C/C(=O)c2ccc(O)cc2)cc1[N+](=O)[O-]`, the result was inactive.
The entry for `CCOC(=O)c1ccc(NC(=O)C2(c3ccc(Cl)cc3)CCCC2)cc1` is “inactive”; for `Cc1ccc(N2CC(C(=O)Nc3nc4ccc(S(C)(=O)=O)cc4s3)CC2=O)cc1` (centres undefined) it is “inactive”.
Turning to `CC(OC(=O)c1cccc(S(=O)(=O)N(C)C)c1)C(=O)NCC(=O)Nc1ccc(F)c(F)c1F` (centres undefined), the outcome was inactive.
With `Cc1ccc(N(Cc2ccccc2)C(=O)c2cccc(S(=O)(=O)N3CC(C)OC(C)C3)c2)cc1` (centres undefined), the result was inactive.
Consider `COc1ccc(C2c3ccc(O)cc3Oc3ncn(CCCO)c(=N)c32)cc1` (centres undefined), for which the outcome was inactive.
As to `CCCCNC(=O)N1CCN(C(=O)C2CCCO2)CC1` (centres undefined), the result was inactive.
Turning to `COc1ccc(C2c3ccc(O)cc3Oc3ncn(Cc4ccco4)c(=N)c32)cc1OC` (centres undefined), the result was inactive.
Take `CN1CCN(C(=O)CSc2nnc(COc3ccc(Cl)cc3)o2)CC1`: the outcome was inactive.
The entry for `CCCN(CCC)S(=O)(=O)c1ccc(C(=O)Nc2nnc(COC)o2)cc1` is “inactive”.
As to `O=C(NCc1cccs1)C1CC(c2ccc(F)cc2)=NO1` (centres undefined), the result was inactive.
For `C=CCNc1ncnc2c1ncn2[C@H]1CN(Cc2cccc3ccccc23)C[C@@H](CO)O1`, the result was inactive.
The entry for `Cc1nn(CC(=O)NCC2CCCO2)c(C)c1[N+](=O)[O-]` (centres undefined) is “inactive”; for `NC1=NC[C@H](Cc2ccc(O)cc2)N1CC1CCCCC1` it is “inactive”; for `Cc1nc(C(=O)Nc2cccc(Cl)c2Cl)nn1-c1cc(OC(C)C)c(Cl)cc1Cl` it is “inactive”.
In the case of `CCOC(=O)c1oc2cccc(O)c2c1CN(Cc1ccccc1)C(C)=O`, the result was inactive.

The values are drawn from PubChem BioAssay AID602350 (Broad Institute, 2012).
